MCF10A rereplic: A quantitative high throughput screen for small molecules that induce DNA re-replication in MCF 10a normal breast cells | 350,000 compounds, 2.9% hits | MCF 10A DNA re-replication, Hoechst nuclear intensity, 48 h | AID 624296, 2012 | Potency, µM (series often up to 46.1 µM), without a hit: top-dose activity, positive = re-replication, hits mostly activators; note: % of control where 0% means no effect; nearly all actives have a fitted effect of over 50% in size
SW480 rerep: A quantitative high throughput screen for small molecules that induce DNA re-replication in SW480 colon adenocarcinoma cells; SW480 DNA re-replication, Hoechst DNA content imaging, 48 h; Potency, µM (top dose mostly 46.1 µM), for inactives: at the highest dose re-replication activation, usual class: activators; 340,000 compounds, 1.8% hits; AID 624297, 2012; note: % of control where 0% means no effect; nearly all actives have a fitted effect of over 55% in size
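Image-based read-out: total Hoechst fluorescence of nuclei (405 nm excitation, 500-530 nm emission), with hits raising the fraction of high-intensity nuclei. SW480 colon cells incubated 48 hr with compounds at 37 C.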
HT1080-NT tox: qHTS for induction of synthetic lethality in tumor cells producing 2HG: qHTS for the HT-1080-NT fibrosarcoma cell line; HT-1080-NT fibrosarcoma viability, CellTiter-Glo ATP luminescence, 48 h; Potency, µM (highest dose often 46.1 µM), for the others: at the top dose activity, negative = less viability, hits mostly cytotoxic; 360,000 compounds, 1.6% hits;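 note: NT is the 2HG producing partner of a matched IDH1 knockdown line; 0% = DMSO-treated cells and -100% = media-only wells without cells; nearly all actives have a fitted effect of over 55% in size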
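Toxicity toward the 2HG-producing NT line was scored as %Activity, normalised to DMSO and no-cell wells, from CellTiter-Glo luminescence after 48 hours' treatment.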
KB-3-1 cytotox: qHTS assay for MDR1-selective chemotherapeutics: Primary screen using the parental adenocarcinoma cell KB-3-1; Potency, µM (top dose mostly 46.1 µM), most hits filed as cytotoxic; AID 1347075, 2019; 400,000 compounds, 1.4% hits; KB-3-1 viability, CellTiter-Glo ATP luminescence, 72 h; note: % is set by controls: 0 for no effect and ±100 for the full control effect; nearly all actives have a fitted effect of over 60% in size
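Cells are dispensed, compounds pinned in, plates held at 37 °C for 72 h, then CellTiter-Glo is added and luminescence read after 10 minutes. Cell line: parental KB-3-1 in phenol-red-free DMEM, 10% FBS.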
HT1080 IDH1KD tx: qHTS for induction of synthetic lethality in tumor cells producing 2HG: qHTS for the HT-1080-IDH1KD cell line; HT-1080 IDH1 knockdown viability, ATP luminescence, 48 h; Potency, µM (top dose mostly 46.1 µM), inactives show at the top dose activity, negative = toxicity, most hits filed as cytotoxic; 360,000 compounds, 2% hits;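 note: 0% = DMSO wells and -100% = cell-free medium wells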
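Assay cells: HT-1080 with IDH1 knockdown, 750 per well, RPMI/5% FBS. Exposure: 48 h at 37 °C following 2 h pre-incubation. Read: CellTiter-Glo luminescence; fitted concentration-response, curve class assigned.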
KB-V1 MDR tox: qHTS assay for MDR1-selective chemotherapeutics: Primary screen using the drug-selected MDR subline cells KB-V1; KB-V1 MDR cells viability, CellTiter-Glo, 72 h; Potency, µM (doses to about 46.1 µM), actives largely listed as cytotoxic; 400,000 compounds, 3.4% hits; note: % is set by controls: 0 for no effect and ±100 for the full control effect; nearly all actives have a fitted effect of over 60% in size
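KB-V1, DMEM (no phenol red) + 10% FBS; cpd pin-transferred, titration series; 72 h, 37 degrees C; CellTiter-Glo, luminescence. Data normalized, curve-fit.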
* = called active by the depositor; i = inactive; ? = inconclusive; . = not tested or not shown; [ ] = dose if it differs, or a comment. In the library only some 8% were active in any assay of this set; here they are far more common. Calls come from the whole dose curve; as a rule, active = well fitted curve in the direction sought with a large enough effect; inconclusive = small, poorly fitted or top-dose-only effect, or another doubt; inactive = no such curve, though single readings can be large; an effect the other way counts as inactive or inconclusive. Potency is the fitted concentration of half-maximal effect.

SMILES	MCF10A rereplic	SW480 rerep	HT1080-NT tox	KB-3-1 cytotox	HT1080 IDH1KD tx	KB-V1 MDR tox
COc1ccc(-c2cc(C(=O)Nc3nc4ccccc4s3)c3ccccc3n2)cc1OC	2.9µM*	?	-21%	i	-26%	i
C(=N\Nc1nc2ccccc2[nH]1)/c1ccccn1	-2%	?	?	i	18µM*	i
O=C(Nc1ccc(Cl)cc1)Nc1nnc(CSc2ccc(Cl)cc2)s1	?	?	17%	?	30%	?
Cc1cccc(C)c1OCC(=O)Nc1nnc(C2CCCO2)s1 (stereo not given)	-1%	?	-3%	i	-1%	18µM*
CC(C)(C)C1=CC(=O)C(=O)C(C(C)(C)C)=C1	?	18µM*	?	i	?	13µM*
O=C(CSc1nc(-c2ccco2)nc2cc(=O)[nH]n12)Nc1ccccc1F	.	.	.	i	.	i
O=C(COc1ccccc1F)Nc1ccc2nc(SCC(=O)N3CCc4ccccc43)sc2c1	.	.	.	i	.	i
Cc1cccc(Nc2nc(-c3sc(C)nc3C)cs2)c1	13%	-4%	26µM*	?	?	?
O=C(NCc1cccc(OC(F)(F)F)c1)c1cccc2c1C(=O)c1ccc(-c3ccc(F)cc3OCc3ccccc3)cc1S2(=O)=O	46%	2%	2%	i	6%	i
CCOC(=O)c1cc(CC)sc1NC(=O)COc1ccccc1C	.	.	.	i	.	i
O=c1oc2ccccc2c(N2CCOCC2)c1[N+](=O)[O-]	0%	-11%	21%	i	11%	i
CCN(CC)C(=S)Nc1ccc(Cl)c(Cl)c1	24%	-32%	4%	?	11%	23µM*
CCOC(=O)c1c(C)n(C)c2cc(Br)c(OC)cc12	-1%[9.22 µM]	-59%	6%	i	6%	?
COc1cccc(C2=CC(c3cc(OC)ccc3OC)n3nnnc3N2)c1 (stereo not given)	?	?	?	6.5µM*	?	16µM*
CC(Oc1ccc(Cl)cc1Cl)c1nc(-c2ccc(NC(=O)c3cccnc3)cc2)no1 (stereo not given)	27%	-3%	?	i	7.3µM*	i
COc1ccc(-c2csc(N3C(=O)C4C5c6ccccc6C(c6ccccc65)C4C3=O)n2)cc1 (stereo not given)	-1%	-5%	17%	i	?	6.5µM*
CCOC(=O)C1CCN(C(c2ccccc2OC)c2c(O)cc(C)n(CCOC)c2=O)CC1 (stereo not given)	.	.	.	i	.	i
Cc1cc(C(=O)CSc2nnnn2-c2ccc(O)cc2)c(C)n1Cc1ccc2c(c1)OCO2	?	-3%	-1%	?	-5%	15µM*
COC(=O)c1c(-c2ccc(Br)cc2)noc1N	?	?	?	?	?	i
Cc1ccc(O)c(NC(=O)c2noc3c2CCc2ccccc2-3)c1	?	15µM*	10%	i	-1%	i
Cc1ccccc1NC(=O)C(Cl)=C(Cl)Cl	18µM*	?	?	?	?	?
N=C(N)n1ncc2c1CCCC2=O	.	.	19%	i	0%	i
CC(OC(=O)c1ccccc1NS(=O)(=O)c1cccc(N)c1)C(=O)N(C)Cc1ccccc1 (stereo not given)	-21%	1%	4%	?	3%	3.7µM*
C#CCn1cc(/C=N/Nc2nc3ccccc3[nH]2)c2ccccc21	?	?	16µM*	i	?	i

Compound activity as filed in PubChem.
